Screening results deposited in PubChem by National Center for Advancing Translational Sciences (NCATS).
Sampled rows, rich in hits. Any-hit rate of the full collection: about 5.9%.
Gal4-VP16 FLuc = counter-screen for ROR gamma inhibitors: Gal4-VP16 reporter | Drosophila S2 Gal4-VP16 UAS-luciferase, luminescence, 20 h | Potency, µM (series often up to 53.6 µM), for the others: at the top dose activity, negative = inhibition, most hits filed as inhibitors | 310,000 tested, 3.5% active | AID 2546;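 note: Gal4-VP16 expression switched on by copper sulfate through the metallothionein promoter; % is set by controls: 0 for no effect and ±100 for the full control effect; nearly all actives have a fitted effect of over 50% in size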
GLP1R cytotox = cytotoxicity counter-screen for GLP-1 receptor inverse agonists; HEK293 cAMP-luciferase reporter cells, luminescence, 24 h; Potency, µM (top dose mostly 38.3 µM), without a hit: top-dose activity change, negative = inhibition, hits mostly inhibitors; 410,000 tested, 0.13% active; AID 624418;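 note: loss of luciferase light is scored as toxicity; % is set by controls: 0 for no effect and ±100 for the full control effect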
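Step one: seed cells (200 cells/uL, DMEM with 10% Nu serum, 1% pen-strep). Step two: 12-hour incubation at 37 deg C. Step three: pin 23 nL compound, incubate 24 hr. Step four: add luciferase reagent, read luminescence 12 min later.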
GLP-1R agonist = agonists of human GLP-1 receptor; P43220; HEK293 GLP-1R CRE-luciferase, luminescence, 4-6 h; cells express a hypersensitive GLP-1R form; Potency, µM (doses to about 45.6 µM), for inactives: top-dose activation, hits mostly activators; 380,000 tested, 0.007% active; note: % of control where 0% means no effect
Target sequence (P43220 whole entry, looked up): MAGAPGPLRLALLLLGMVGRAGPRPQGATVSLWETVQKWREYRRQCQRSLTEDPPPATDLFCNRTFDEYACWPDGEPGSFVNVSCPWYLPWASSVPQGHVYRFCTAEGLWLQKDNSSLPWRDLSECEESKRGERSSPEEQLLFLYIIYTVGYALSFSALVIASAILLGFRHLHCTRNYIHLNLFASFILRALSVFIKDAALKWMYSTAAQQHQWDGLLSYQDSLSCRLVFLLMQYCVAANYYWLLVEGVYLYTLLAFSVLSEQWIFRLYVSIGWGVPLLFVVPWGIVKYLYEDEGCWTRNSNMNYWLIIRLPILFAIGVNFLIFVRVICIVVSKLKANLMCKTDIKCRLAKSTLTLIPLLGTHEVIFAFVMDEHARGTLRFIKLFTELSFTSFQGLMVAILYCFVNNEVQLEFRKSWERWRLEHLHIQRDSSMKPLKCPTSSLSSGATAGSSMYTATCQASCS
RORg inh = inhibitors of mouse ROR gamma transcriptional activity. 310,000 tested, 5.4% active. Drosophila S2 Gal4-RORgamma UAS-luciferase reporter, 20 h. AID 2551. Potency, µM (top dose mostly 53.6 µM), inactives show at the top dose activity change, negative = inhibition, hits mostly inhibitors; note: % is set by controls: 0 for no effect and ±100 for the full control effect; nearly all actives have a fitted effect of over 60% in size
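Compounds are pin-transferred onto Drosophila Schneider cells expressing a copper-inducible Gal4–ROR gamma transactivation domain fusion. After 1 hr, copper sulfate is added to 700 uM final; luciferase is read 20 hr later.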
GLP1R inv ag = acts as inverse agonist at human GLP-1 receptor; P43220; HEK293 GLP-1R CRE-luciferase, luminescence, 24 h; GLP-1R form is constitutively active; Potency, µM (titrated, usually from 38.3 µM), without a hit: at the top dose activity change, negative = inhibition, actives largely listed as inhibitors; 410,000 tested, 1.6% active; note: % is set by controls: 0 for no effect and ±100 for the full control effect; nearly all actives have a fitted effect of over 55% in size
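Assay principle: reduced luminescence from a cAMP-responsive reporter in HEK293 cells co-expressing a constitutively active GLP-1R. Conditions: 24 hr compound incubation, 37 deg C, 5% CO2.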
The depositor's hits bear a star; ? = inconclusive; . = no result shown; [ ] = dose if it differs, or a comment. Calls come from the whole dose curve; as a rule, active = well fitted curve in the direction sought with a large enough effect; inconclusive = small, poorly fitted or top-dose-only effect, or another doubt; inactive = no such curve, though single readings can be large; an effect the other way counts as inactive or inconclusive. Potency is the fitted concentration of half-maximal effect.

SMILES | Gal4-VP16 FLuc | GLP1R cytotox | GLP-1R agonist | RORg inh | GLP1R inv ag
Cc1csc(N/N=C/c2ccccc2F)n1 | -79.3% | -13.8% | 14.7% | ? | 11.8%
O=C(Oc1c(CN2CCOCC2)cc(Cl)c2cccnc12)c1ccccc1Br | 3.98µM* | ? | 7.4% | 6.31µM* | ?
O=C(CSCc1ccccc1)N/N=C/c1ccccc1OCc1ccccc1 | -4.7% | 2.0% | 7.8% | -6.5% | 28.6%
COc1ccc(CC(=O)NNC2=Nc3cccc4cccc2c34)cc1OC | -20.7% | -4.0% | 7.2% | ? | -23.1%
Cc1ccc(S(=O)(=O)N2[C@@H](c3ccc(Cl)cc3)C(C(=O)O)=CC[C@H]2c2ccc(Cl)c(Cl)c2)cc1 | . | -25.5% | -3.5% | . | 3.55µM*
O=C(Cn1c(=O)n(Cc2ccc(C(=O)NCc3ccc4c(c3)OCO4)cc2)c(=O)c2ccccc21)Nc1cccc(Cl)c1 | . | -14.2% | 0.3% | . | 0.5%
COc1ccccc1C1=NNC(=NCc2ccccc2)SC1 | -5.0% | -5.7% | 0.1% | 11.2µM* | -2.6%
CCn1c(=O)c(C(=O)NCc2ccc(Cl)cc2)c(O)c2ccccc21 | 6.5% | -17.1% | -7.3% | ? | -6.4%
Cc1c(C(C)C)c(=O)n(-c2ccccc2)n1C | 2.1% | . | 6.1% | -10.5%[10 µM] | .
COc1cccc(C(=O)NCC(=O)OCc2cc(=O)n3c(C)csc3n2)c1 | . | -1.1% | . | . | 29.7%
O=C(N/N=C/c1cccc(O)c1)c1cc(C2CC2)nc2ccccc12 | -8.0% | -17.1% | 12.4% | -6.2% | ?
COC(=O)c1ccc(CSc2nc3c([nH]c4ccccc43)c(=O)n2-c2ccc(F)cc2)o1 | . | -12.0% | 9.9% | . | 5.1%
OCCNC(=S)NCCc1ccccc1 | 16.0% | -12.9% | -2.8% | -10.2% | 1.6%
CCN1CCCc2cc(CN(CCN3CCOCC3)C(=S)Nc3ccccc3C)ccc21 | -10.5%[10 µM] | 8.3% | 1.1% | 4.9% | -17.3%
CCOc1cc(NC(=S)Nc2cccc(OC)c2)c(OCC)cc1NC(=O)c1ccc(C)cc1 | 15.8µM* | -16.4% | -5.3% | 7.94µM* | 0.0%
COc1ccccc1CCN1C(=S)NC(C)(C)CC1(C)O (centres undefined) | 5.62µM* | ? | 3.3% | 2.82µM* | ?
O=C1CC(SCc2nc3ccccc3[nH]2)C(=O)N1c1cccc(Cl)c1 (centres undefined) | 12.6µM* | -14.8% | -6.2% | 10µM* | 2.9%
Cc1ccc2c(c1)c(=O)c(C(=O)c1ccc3c(c1)OCO3)cn2Cc1cccc(F)c1 | . | -11.0% | . | . | ?
CCOc1ccc(/C=N/NC(=S)Nc2c(C)cccc2C)cc1 | 2µM* | ? | 3.2% | 1µM* | ?
O=C(O)c1ccccc1OS(=O)(=O)O | -3.1% | . | . | 3.0% | .
Cc1cccc(C)c1NC(=O)CNCC(=O)N(C)C | 4.7% | 3.5% | 0.4% | -10.1% | 19.6%
COC(=O)/C=C1/S/C(=N/N=C/c2ccco2)NC1=O | ? | -13.2% | 0.8% | 14.1µM* | 3.8%
COc1ccc(NC(C)=O)cc1NC(C)c1nc2sc(C)c(C)c2c(=O)[nH]1 (centres undefined) | -2.7% | -3.4% | 17.6% | 10µM* | 55.4%
Cc1cc(-c2nnc(SCCC(=O)Nc3ccccc3)o2)no1 | ? | 4.5% | -4.6% | 14.1µM* | -16.4%
CN1C(=O)Cc2cc(S(=O)(=O)CCC(=O)N3CCN(c4cccc(Cl)c4)CC3)ccc21 | . | 0.8% | . | . | -6.1%
SMILES | Gal4-VP16 FLuc | GLP1R cytotox | GLP-1R agonist | RORg inh | GLP1R inv ag
S=C(NCCc1ccccc1)Nc1ccc(Nc2ccccc2)cc1 | 12.6µM* | -19.5% | 5.0% | 5.01µM* | ?
c1ccc(-c2noc(-c3ccc4ccccc4c3)n2)cc1 | 25.1µM* | -15.1% | -9.7% | 3.55µM* | 0.0%
CNc1ccc(Br)cc1C(O)c1ccccc1 (centres undefined) | ? | -2.9% | 5.5% | 12.6µM* | ?
Cc1cc(-c2ccc(S(=O)(=O)N3CCN(c4ccc(Cl)cc4)CC3)s2)on1 | . | 3.5% | . | . | 5.4%
C[C@]12CCC(O)CC1=CCC1C2CC[C@]2(C)/C(=N\NC(N)=S)CCC12 (some centres undefined) | -11.9% | -22.9% | -0.2% | 12.6µM* | 20.4%
C=CCn1c(=S)[nH]c2sc3c(c2c1=O)CCCC3 | 0.708µM* | 5.1% | -6.0% | 0.398µM* | -13.0%
